In PubChem BioAssay (EPA / NIEHS):
“And” between values parts separate entries of the source, which are not always exact repeats. Equal values may be shown once. The source holds several records for some structures; these can differ, active in one and inactive in another. The source made the active and inactive calls. The calls were made as follows: active = hit-call score of the fitted dose curve at least 0.9, where 1 is the maximum; inactive = score below 0.9.

What was measured:
[1] = read-out: Interleukin-1 alpha (IL1a), IL1A (gene 3552); experiment: BSK_KF3CT_IL1a: BioMAP Diversity Plus: KF3CT Assay for Interleukin-1 alpha (IL1a) Biomarker Activity (AID 2283070); details: primary human keratinocytes with fibroblasts; actives raise or lower the signal
Summary of the method: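 Primary skin co-culture (keratinocytes, foreskin fibroblasts), 24 h exposure; ELISA for IL-1a; bidirectional curve fit vs DMSO.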

[2] = read-out: TIMP metallopeptidase inhibitor 2 (TIMP2), TIMP2 (gene 7077); experiment: BSK_KF3CT_TIMP2: BioMAP Diversity Plus: KF3CT Assay for TIMP metallopeptidase inhibitor 2 (TIMP2) Biomarker Activity (AID 2283071); details: primary human keratinocytes with fibroblasts; actives raise or lower the signal
Summary of the method: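 Measurements come from ELISA detection of TIMP-2 at 24 hours in a dosed human keratinocyte and foreskin fibroblast co-culture. DMSO serves as negative control and baseline.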

[3] = read-out: Transforming growth factor beta 1 (TGFb1), TGFB1 (gene 7040); experiment: BSK_KF3CT_TGFb1: BioMAP Diversity Plus: KF3CT Assay for Transforming growth factor beta 1 (TGFb1) Biomarker Activity (AID 2283072); details: primary human keratinocytes with fibroblasts; actives raise or lower the signal
Summary of the method: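 TGF-b1 ELISA on a 24 h dosed co-culture of human keratinocytes and foreskin fibroblasts; cytotoxicity tracked in parallel cultures by SRB staining.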

[4] = read-out: C-C motif chemokine 2 (Homo sapiens) (UniProt P13500); experiment: BSK_KF3CT_MCP1: BioMAP Diversity Plus: KF3CT Assay for Monocyte Chemoattractant Protein 1 (MCP1/CCL2) Biomarker Activity (AID 2283073); details: primary human keratinocytes with fibroblasts; actives raise or lower the signal
Summary of the method: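 Biomarker MCP-1 is measured by ELISA in primary human keratinocytes co-cultured with foreskin fibroblasts, 24 h after chemical treatment; DMSO serves as the negative control and activity baseline.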

[5] = read-out: Matrix Metallopeptidase 9 (MMP9), MMP9 (gene 4318); experiment: BSK_KF3CT_MMP9: BioMAP Diversity Plus: KF3CT Assay for Matrix Metallopeptidase 9 (MMP9) Biomarker Activity (AID 2283074); details: primary human keratinocytes with fibroblasts; actives raise or lower the signal;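 as to AC50: MMP9 protein level quantified by ELISA in the co-culture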
Summary of the method: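 ELISA read-out of MMP-9 at 24 h post-dosing in a co-culture of human skin keratinocytes and foreskin fibroblasts. Gain or loss of signal was fitted in both directions against DMSO.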

[6] = read-out: urokinase plasminogen activator (uPA), PLAU (gene 5328); experiment: BSK_KF3CT_uPA: BioMAP Diversity Plus: KF3CT Assay for urokinase plasminogen activator (uPA) Biomarker Activity (AID 2283075); details: primary human keratinocytes with fibroblasts; actives raise or lower the signal
Summary of the method: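 Skin co-culture (keratinocytes + foreskin fibroblasts), human primary; 24 h post-dose; uPA by ELISA; gain/loss fit vs DMSO baseline.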

[7] = read-out: CD40, CD40 (gene 958); experiment: BSK_LPS_CD40: BioMAP Diversity Plus: LPS Assay for CD40 Biomarker Activity (AID 2283076); details: primary human HUVEC with PBMC; actives raise or lower the signal
Summary of the method: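 Using a multiplexed primary human co-culture (umbilical vein endothelium plus PBMC), CD40 was read by ELISA 24 h after dosing, with cytotoxicity tracked by sulforhodamine B staining of parallel cultures and activity fitted bidirectionally versus DMSO.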

[8] = read-out: E-selectin (Homo sapiens) (UniProt P16581); experiment: BSK_LPS_Eselectin: BioMAP Diversity Plus: LPS Assay for Eselectin Biomarker Activity (AID 2283077); details: primary human HUVEC with PBMC; actives raise or lower the signal
Summary of the method: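 Dose chemical onto LPS-driven HUVEC/PBMC co-culture; after 24 h, run ELISA for E-selectin; fit up- and down-going responses relative to DMSO control.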

[9] = read-out: Interleukin-8 (IL8), CXCL8 (gene 3576); experiment: BSK_LPS_IL8: BioMAP Diversity Plus: LPS Assay for Interleukin-8 (IL8) Biomarker Activity (AID 2283078); details: primary human HUVEC with PBMC; actives raise or lower the signal
Summary of the method: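 In this LPS system, chemical-treated human umbilical vein endothelium/PBMC co-cultures were harvested at 24 h for IL-8 ELISA.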

[10] = BSK_LPS_SRB: Viability Assessment in the BioMAP Diversity Plus: LPS Assay (AID 2283079); details: primary human HUVEC with PBMC;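 also: total protein by sulforhodamine B absorbance as a cytotoxicity measure; measured one day after compound addition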
Summary of the method: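 Cytotoxicity endpoint in human endothelial–PBMC co-culture: 24 h exposure, then SRB (0.1%) staining, 560 nm read.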

[11] = read-out: Interleukin-1 alpha (IL1a), IL1A (gene 3552); experiment: BSK_LPS_IL1a: BioMAP Diversity Plus: LPS Assay for Interleukin-1 alpha (IL1a) Biomarker Activity (AID 2283080); details: primary human HUVEC with PBMC; actives raise or lower the signal
Summary of the method: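 Primary human HUVEC and PBMC co-culture stimulated with LPS is dosed and harvested at 24 h. Both increases and decreases in ELISA-measured IL-1a are scored relative to DMSO.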

[12] = BSK_LPS_PGE2: BioMAP Diversity Plus: LPS Assay for Prostaglandin E2 (PGE2) Biomarker Activity (AID 2283082); details: primary human HUVEC with PBMC; actives raise or lower the signal;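 as to AC50: secreted prostaglandin E2 measured by ELISA in LPS-stimulated co-culture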
Summary of the method: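 Primary human endothelial cells and blood mononuclear cells, co-cultured with LPS, receive test chemical; PGE2 ELISA follows at 24 h, with SRB-stained parallel cultures flagging cytotoxicity.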

[13] = read-out: Macrophage colony-stimulating factor (MCSF), CSF1 (gene 1435); experiment: BSK_LPS_MCSF: BioMAP Diversity Plus: LPS Assay for Macrophage colony-stimulating factor (MCSF) Biomarker Activity (AID 2283083); details: primary human HUVEC with PBMC; actives raise or lower the signal
Summary of the method: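 Bidirectional fit versus DMSO of ELISA-measured M-CSF in co-cultured human umbilical vein endothelial cells and PBMC, sampled 24 h after dosing.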

[14] = read-out: Tissue Factor, F3 (gene 2152); experiment: BSK_LPS_TissueFactor: BioMAP Diversity Plus: LPS Assay for Tissue Factor Biomarker Activity (AID 2283084); details: primary human HUVEC with PBMC; actives raise or lower the signal
Summary of the method: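 Read-out: CD142 ELISA, 24 h. System: LPS-driven human endothelial/PBMC co-culture. Analysis: up- or down-signal fitted against DMSO.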

[15] = read-out: Tumor necrosis factor (Homo sapiens) (UniProt P01375); experiment: BSK_LPS_TNFa: BioMAP Diversity Plus: LPS Assay for Tumour Necrosis Factor alpha (TNFa) Biomarker Activity (AID 2283085); details: primary human HUVEC with PBMC; actives raise or lower the signal;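 as to AC50: TNFa protein level quantified by ELISA in the co-culture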
Summary of the method: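 ELISA-based TNFa endpoint in a human endothelial–PBMC co-culture sampled 24 h post-exposure. Curves were fitted in both directions using DMSO as baseline of activity.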

[16] = read-out: Vascular cell adhesion molecule 1 (VCAM1), VCAM1 (gene 7412); experiment: BSK_LPS_VCAM1: BioMAP Diversity Plus: LPS Assay for Vascular cell adhesion molecule 1 (VCAM1) Biomarker Activity (AID 2283086); details: primary human HUVEC with PBMC; actives raise or lower the signal
Summary of the method: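 Measured by ELISA: VCAM-1 in LPS-activated HUVEC/PBMC co-cultures 24 h after treatment. Values reflect bidirectional fitting with DMSO as baseline.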

[17] = read-out: CD38, CD38 (gene 952); experiment: BSK_SAg_CD38: BioMAP Diversity Plus: SAg Assay for CD38 Biomarker Activity (AID 2283087); details: primary human HUVEC with PBMC; actives raise or lower the signal
Summary of the method: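 Measures CD38 on a human endothelial/PBMC co-culture driven by SEB and TSST-1, 24 h after compound exposure, using ELISA with fluorescence detection; DMSO defines baseline for bidirectional curve fitting.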

[18] = read-out: CD40, CD40 (gene 958); experiment: BSK_SAg_CD40: BioMAP Diversity Plus: SAg Assay for CD40 Biomarker Activity (AID 2283088); details: primary human HUVEC with PBMC; actives raise or lower the signal
Summary of the method: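 Endpoint derived by fitting increases or decreases versus DMSO controls. CD40 is detected by fluorescence ELISA in a human vascular co-culture of endothelium and PBMC at 24 h.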

[19] = read-out: CD69, CD69 (gene 969); experiment: BSK_SAg_CD69: BioMAP Diversity Plus: SAg Assay for CD69 Biomarker Activity (AID 2283089); details: primary human HUVEC with PBMC; actives raise or lower the signal;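 as to AC50: cell surface CD69 protein quantified by ELISA with fluorescence detection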
Summary of the method: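 ELISA, fluorescence read-out: CD69 on human umbilical vein endothelial cell + PBMC co-culture, 24 h post-dosing. Gain or loss of signal fitted bidirectionally against DMSO baseline.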

[20] = read-out: Monocyte Chemoattractant Protein-1 (MCP1), CCL2 (gene 6347); experiment: BSK_LPS_MCP1: BioMAP Diversity Plus: LPS Assay for Monocyte Chemoattractant Protein-1 (MCP1) Biomarker Activity (AID 2283081); details: primary human HUVEC with PBMC; actives raise or lower the signal
Summary of the method: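 Values derive from bidirectional fitting against DMSO of ELISA-measured MCP-1 in a human primary endothelial and mononuclear cell co-culture, 24 h after chemical addition under LPS activation.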

Measured: AC50

Chain of Tumor necrosis factor (Homo sapiens) (P01375 whole entry, looked up): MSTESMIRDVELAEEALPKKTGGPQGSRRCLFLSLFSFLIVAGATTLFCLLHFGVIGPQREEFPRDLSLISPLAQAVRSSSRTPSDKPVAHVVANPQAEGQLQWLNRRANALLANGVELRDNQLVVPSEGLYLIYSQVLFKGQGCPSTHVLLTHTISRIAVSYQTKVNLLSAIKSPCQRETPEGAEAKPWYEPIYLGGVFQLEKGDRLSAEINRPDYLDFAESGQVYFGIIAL
Chain of E-selectin (Homo sapiens) (P16581 whole entry, looked up): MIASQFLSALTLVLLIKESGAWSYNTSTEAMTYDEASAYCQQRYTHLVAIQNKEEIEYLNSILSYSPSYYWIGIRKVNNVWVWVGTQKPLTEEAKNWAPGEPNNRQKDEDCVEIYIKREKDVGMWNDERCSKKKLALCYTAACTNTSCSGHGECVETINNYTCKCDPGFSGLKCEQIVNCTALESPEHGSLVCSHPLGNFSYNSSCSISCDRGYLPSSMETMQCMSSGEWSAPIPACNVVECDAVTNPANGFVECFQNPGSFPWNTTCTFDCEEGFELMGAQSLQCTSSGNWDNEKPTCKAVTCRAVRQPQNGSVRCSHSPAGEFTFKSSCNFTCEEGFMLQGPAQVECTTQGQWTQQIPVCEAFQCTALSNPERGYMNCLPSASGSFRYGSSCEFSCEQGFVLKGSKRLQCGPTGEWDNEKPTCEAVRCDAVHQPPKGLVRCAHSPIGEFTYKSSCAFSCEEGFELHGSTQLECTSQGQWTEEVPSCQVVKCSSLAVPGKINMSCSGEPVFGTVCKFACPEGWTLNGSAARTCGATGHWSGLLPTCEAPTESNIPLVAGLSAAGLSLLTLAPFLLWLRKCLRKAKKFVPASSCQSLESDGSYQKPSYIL

CCCCCCC(C)OC(=O)CCCCC(=O)OC(C)CCCCCC (configuration not stated)
inactive: [1] | [2] | [3] | [4] | [5] | [6] | [7] | [8] | [9] | [10] | [11] | [12] | [13] | [14] | [16] | [17] | [18] | [19]
active: [15] 25.3 µM

O=C(O)C(F)(F)C(F)(F)C(F)(F)C(F)(F)C(F)(F)C(F)(F)C(F)(F)C(F)(F)C(F)(F)C(F)F
active: [1] 48.7 µM and 46.1 µM | [2] 42.2 µM | [4] 30 µM and 11.4 µM | [5] 16.2 µM and 12.5 µM | [6] 47.5 µM and 54.1 µM | [7] 24.9 µM and 41.6 µM | [8] 58.3 µM | [9] 55 µM | [10] 46.9 µM and 55 µM | [11] 54.9 µM | [12] 42.6 µM and 48.8 µM | [16] 52.5 µM and 46.9 µM | [17] 48.3 µM and 46.3 µM | [18] 41.9 µM and 44.6 µM | [19] 37.6 µM and 47.3 µM
inactive: [2] | [8] | [9] | [11] | [13] | [14] | [15]

C#C[C@]1(O)CC[C@H]2[C@@H]3CCc4cc(OC)ccc4[C@H]3CC[C@@]21C
active: [1] 3.97 µM | [2] 5.41 µM | [3] 2.14 µM | [5] 7.71 µM | [7] 20 µM | [11] 31.1 µM | [15] 34.6 µM | [17] 27.1 µM | [19] 15.2 µM
inactive: [4] | [8] | [9] | [10] | [12] | [13] | [14] | [16] | [18]

C=CC/C=C/C/C=C/C/C=C/C
active: [15] 0.628 µM
inactive: [1] | [2] | [3] | [4] | [5] | [7] | [8] | [9] | [10] | [11] | [12] | [13] | [14] | [16] | [17] | [18]

C=C(C)C(=O)OCC(F)(F)C(F)(F)C(F)(F)F
inactive: [1] | [2] | [4] | [5] | [6] | [7] | [8] | [9] | [10] | [11] | [20] | [12] | [13] | [14] | [15] | [16] | [17] | [18] | [19]

Nc1ccc([N+](=O)[O-])cc1O
inactive: [1] | [2] | [3] | [4] | [5] | [7] | [8] | [9] | [10] | [11] | [20] | [12] | [13] | [14] | [15] | [16] | [17] | [18]

O=C(O)C(F)(F)C(F)(F)OC(F)(F)F
inactive: [1] | [2] | [4] | [5] | [6] | [7] | [8] | [9] | [10] | [11] | [20] | [12] | [13] | [14] | [15] | [16] | [17] | [18]

C=C(C)C(=O)OCC(F)(F)C(F)(F)C(F)(F)C(F)(F)C(F)(F)C(F)(F)C(F)(F)F
inactive: [1] | [2] | [4] | [5] | [6] | [7] | [8] | [9] | [10] | [11] | [20] | [12] | [13] | [14] | [15] | [16] | [17] | [18]
active: [8] 0.0306 µM | [15] 0.0246 µM

O=C(O)C(F)(F)C(F)(F)C(F)(F)C(F)(F)C(F)(F)C(F)(F)C(F)(F)C(F)(F)C(F)(F)C(F)(F)C(F)(F)C(F)(F)C(F)(F)F
active: [9] 2.24 µM | [18] 869 nM
inactive: [1] | [2] | [4] | [5] | [6] | [7] | [8] | [9] | [10] | [11] | [20] | [12] | [13] | [14] | [15] | [16] | [17] | [18] | [19]
